# Records with an inconclusive call do not appear. Calls of active or inactive are those of the source. Calls come from the whole dose curve; as a rule, active = well fitted cell-killing curve with a large enough effect in the repeat runs; inconclusive = weak or mixed curves, or effect the other way; inactive = no such curve, though single readings can be large or run the other way.
# Assay: qHTS assay to identify small molecule antagonists of the glucocorticoid receptor (GR) signaling pathway - cell viability counter screen (AID 720693); note: nearly all actives have a fitted effect of over 55% in size
# Details: GR-bla HeLa viability, CellTiter-Glo luminescence, 18 h, with 5 nM dexamethasone present; series mostly up to 58.5 µM
row,Structure (SMILES),outcome
1,NCCCN1CCN(CCCN)CC1,inactive
2,CCOC(=O)[C@H](CCc1ccccc1)N[C@@H](C)C(=O)N1Cc2cc(OC)c(OC)cc2C[C@H]1C(=O)O,inactive
3,COc1ccc(S(=O)(=O)Nc2nnc(CC(C)C)s2)cc1,inactive
4,C[C@]12C(=O)OC(=O)[C@H]1[C@H]1C=C[C@@H]2C1,inactive
5,COC(C)CCO (stereo not given),inactive
6,Cn1cnc2c(F)c(Nc3ccc(Br)cc3Cl)c(C(=O)NOCCO)cc21,inactive
7,Cc1cc(S(=O)(=O)O)c(N)cc1Cl,inactive
8,OC[C@H]1O[C@@H](O[C@H]2[C@H](O)[C@@H](O)[C@H](O)O[C@@H]2CO)[C@H](O)[C@@H](O)[C@H]1O,inactive
9,C=CCc1cc(OC)c(O)c(C(=O)NCCO)c1,inactive
10,COc1ccccc1OCC(O)COC(N)=O (stereo not given),inactive
11,OCC(CBr)(CBr)CBr,inactive
12,CC1=C2[C@H](/C=C(\C)C(=O)O)CC[C@@H](C)[C@H]2CC1,inactive
13,OCCN(CCO)c1ccccc1,inactive
14,CC(C)C(=O)OC/C=C/c1ccccc1,inactive
15,CCOC(=O)NCCC[Si](OCC)(OCC)OCC,inactive
16,O=C1C=CC(=O)O1,inactive
17,CN1CCN(C2=Nc3cc(F)ccc3Cc3ccccc32)CC1,inactive
18,Oc1ccccc1F,inactive

row,Structure (SMILES),outcome
1,Nc1cccc(S(=O)(=O)O)c1,inactive
2,COC(=O)C(C)O (stereo not given),inactive
3,CC(C)O,inactive
4,CCCCC1CCC(=O)O1 (stereo not given),inactive
5,CC1(C)O[C@@H]2C[C@H]3[C@@H]4CCC5=CC(=O)CC[C@]5(C)[C@@]4(F)[C@@H](O)C[C@]3(C)[C@]2(C(=O)CCl)O1,inactive
6,C[C@@H]1CN(c2c(F)c(F)c3c(=O)c(C(=O)O)cn(C4CC4)c3c2F)C[C@H](C)N1,inactive
7,FC(F)(F)C(Cl)(Cl)Cl,inactive
8,CN(C)Cc1ccccc1,inactive
9,CCCCc1ccc2nc(NC(=O)OC)[nH]c2c1,inactive
10,FC(F)(F)c1ccccc1,inactive
11,Cc1ncc(CO)c(CN)c1O,inactive
12,CCc1cc(Cl)c(OC)c(C(=O)NC[C@@H]2CCCN2CC)c1O,inactive
13,Cc1nnc(SCC2=C(C(=O)O)N3C(=O)[C@@H](NC(=O)Cn4cnnn4)[C@H]3SC2)s1,inactive
14,O=C1CCCCCCCCCCC(=O)OCCO1,inactive
15,CC(C)(CO)[C@@H](O)C(=O)NCCC(=O)O,inactive
16,CCOC(=O)C1CC(=O)C(=C(O)C2CC2)C(=O)C1 (stereo not given),inactive
17,CCOc1ccccc1N,inactive

# — PubChem BioAssay (Tox21)
